Experimental data reported in PubChem BioAssay AID1159580 (chemical genetic matrix, 2015).
The campaign covered roughly 5,500 compounds. About 2,000 (36%) were called active. Another 18% or so got no clear call; they are omitted. No stated cut-off is given here; in the data, active means normalized growth mostly below about 0.91 (no sharp cut-off); inconclusive means no clear call, values can overlap the other calls; inactive means mostly above about 0.92. This is one part of the list.

Test: chemical genetic growth profiling, strain panel (AID 1159580);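 further: tested at 20 µM; growth read once vehicle control cultures reached saturation at 30 °C; 1 = growth at the plate median or of vehicle wells; lower values mean less growth of the strain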
Conditions: S. cerevisiae deletion strains, growth OD

Measured: normalized growth

C/C(=C\CO)CC[C@H](C)CCC[C@H](C)CCCC(C)C
inactive: locus YJR066W, strain TOR1, active compounds read low 0.98 | locus YJR075W, strain HOC1, active compounds read low 1.12 | locus YKL009W, strain mrt4, active compounds read low 1.09 | locus YKL160W, strain elf1, active compounds read low 0.984 | locus YKL190W, strain CNB1, active compounds read low 1.05 | locus YLR039C, strain RIC1, active compounds read low 1.16 | locus YLR058C, strain SHM2, active compounds read low 1.09 | locus YLR113W, strain HOG1, active compounds read low 0.959 | locus YLR262C, strain YPT6, active compounds read low 1.16 | locus YLR320W, strain mms22, active compounds read low 0.988 | locus YLR342W, strain FKS1 (second series), active compounds read low 1.1 | locus YLR342W, strain FKS1, active compounds read low 1.09 | locus YLR357W, strain rsc2, active compounds read low 1.1 | locus YLR371W, strain rom2, active compounds read low 1.04 | locus YLR384C, strain iki3, active compounds read low 0.978 | locus YLR418C, strain cdc73, active compounds read low 1.12 | locus YML016C, strain PPZ1, active compounds read low 1.05 | locus YMR205C, strain PFK2, active compounds read low 1.08 | locus YMR307W, strain GAS1, active compounds read low 1.1 | locus YNL067W, strain RPL9B, active compounds read low 1.08 | locus YNL183C, strain NPR1, active compounds read low 0.967 | locus YNL233W, strain BNI4, active compounds read low 1.07 | locus YNL322C, strain KRE1 (second series), active compounds read low 1.08 | locus YNL322C, strain KRE1, active compounds read low 1.07 | locus YOL006C, strain TOP1, active compounds read low 1.12 | locus YOL012C, strain htz1 1.59 | locus YOR061W, strain CKA2, active compounds read low 1.1 | locus YOR069W, strain VPS5, active compounds read low 1.05 | locus YOR080W, strain dia2, active compounds read low 0.982 | locus YOR231W, strain MKK1, active compounds read low 0.984 | locus YOR270C, strain vph1, active compounds read low 1.16 | locus YPL051W, strain arl3, active compounds read low 1.05 | locus YPL055C, strain LGE1, active compounds read low 1.05 | locus YPL256C, strain CLN2, active compounds read low 0.961 | locus YPR119W, strain clb2, active compounds read low 1.06
active: locus YKL068W, active compounds read low 1.09 [resistant] | locus YKL085W, strain MDH1 (second series), active compounds read low 1.07 [resistant] | locus YKL085W, strain MDH1, active compounds read low 1.07 [resistant] | locus YKR001C, strain vps1, active compounds read low 1.19 [resistant] | locus YKR026C, strain gcn3, active compounds read low 1.12 [resistant] | locus YKR091W, strain srl3, active compounds read low 1.12 [resistant] | locus YLL001W, strain dnm1, active compounds read low 1.13 [resistant] | locus YLL026W, active compounds read low 1.14 [resistant] | locus YLL041C, strain sdh2, active compounds read low 1.13 [resistant] | locus YLR027C, strain aat2, active compounds read low 1.12 [resistant] | locus YLR102C, strain apc9, active compounds read low 1.11 [resistant] | locus YLR221C, strain rsa3, active compounds read low 1.15 [resistant] | locus YLR258W, strain gsy2, active compounds read low 1.14 [resistant] | locus YLR262C, strain YPT6 (second series), active compounds read low 1.17 [resistant] | locus YLR268W, strain sec22, active compounds read low 1.15 [resistant] | locus YLR330W, strain CHS5, active compounds read low 1.1 [resistant] | locus YLR370C, strain arc18, active compounds read low 1.1 [resistant] | locus YML032C, strain rad52, active compounds read low 1.15 [resistant] | locus YML120C, strain ndi1, active compounds read low 1.13 [resistant] | locus YML124C, strain tub3, active compounds read low 1.12 [resistant] | locus YMR058W, strain fet3, active compounds read low 1.13 [resistant] | locus YMR078C, strain ctf18, active compounds read low 1.15 [resistant] | locus YMR125W, strain sto1, active compounds read low 1.13 [resistant] | locus YMR129W, active compounds read low 1.14 [resistant] | locus YMR223W, strain ubp8, active compounds read low 1.13 [resistant] | locus YMR231W, strain pep5, active compounds read low 1.14 [resistant] | locus YMR263W, strain SAP30, active compounds read low 1.12 [resistant] | locus YNL071W, strain lat1, active compounds read low 1.13 [resistant] | locus YNL153C, strain GIM3, active compounds read low 1.13 [resistant] | locus YNL209W, strain ssb2, active compounds read low 1.12 [resistant] | locus YNL248C, strain rpa49, active compounds read low 1.13 [resistant] | locus YNL250W, strain rad50, active compounds read low 1.13 [resistant] | locus YNL271C, strain bni1, active compounds read low 1.12 [resistant] | locus YNL298W, strain CLA4, active compounds read low 1.14 [resistant] | locus YNL307C, strain MCK1, active compounds read low 1.14 [resistant] | locus YNR049C, strain mso1, active compounds read low 1.11 [resistant] | locus YNR052C, strain pop2, active compounds read low 1.14 [resistant] | locus YOL147C, strain pex11, active compounds read low 1.12 [resistant] | locus YOR001W, strain rrp6, active compounds read low 1.15 [resistant] | locus YOR070C, strain gyp1, active compounds read low 1.08 [resistant] | locus YOR083W, strain WHI5, active compounds read low 1.14 [resistant] | locus YOR106W, strain vam3, active compounds read low 1.15 [resistant] | locus YOR136W, strain idh2, active compounds read low 1.15 [resistant] | locus YOR144C, strain elg1, active compounds read low 1.13 [resistant] | locus YOR184W, strain ser1, active compounds read low 1.15 [resistant] | locus YOR265W, strain rbl2, active compounds read low 1.14 [resistant] | locus YOR290C, strain snf2, active compounds read low 1.13 [resistant] | locus YOR316C, strain cot1, active compounds read low 1.13 [resistant] | locus YPL078C, strain atp4, active compounds read low 1.12 [resistant] | locus YPL106C, strain sse1, active compounds read low 1.15 [resistant] | locus YPL240C, strain hsp82, active compounds read low 1.12 [resistant] | locus YPR141C, strain kar3, active compounds read low 1.12 [resistant] | locus YPR163C, strain tif3, active compounds read low 1.13 [resistant] | locus YPR167C, strain met16, active compounds read low 1.09 [resistant] | strain wtn01, active compounds read low 1.12 [resistant]
